Values joined by “and” are separate entries in the source; they are usually repeats but may differ in a detail not shown here. Identical values can stand only once. Among all 5,500 compounds or so, about 2,000 (36%) were called active. Inconclusive results (about 18%) are left out. Rule as the data show it: active = normalized growth mostly below about 0.91 (no sharp cut-off); inconclusive = no clear call, values can overlap the other calls; inactive = mostly above about 0.92. This is one part of the list.
Assay: chemical genetic growth profiling, strain panel (AID 1159580);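 also: tested at 20 µM; growth read once vehicle control cultures reached saturation at 30 °C; 1 = growth at the plate median or of vehicle wells; lower values mean less growth of the strain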
Conditions: S. cerevisiae deletion strains, growth OD

Measured: normalized growth

NS(=O)(=O)c1cc2c(cc1Cl)NCNS2(=O)=O
inactive: locus YAL013W, strain DEP1, stronger effect = lower value 1.01 | locus YAL021C, strain ccr4, stronger effect = lower value 1 | locus YAL026C, strain drs2, stronger effect = lower value 1.01 | locus YAL030W, strain snc1, stronger effect = lower value 1 | locus YAL040C, strain CLN3, stronger effect = lower value 1.01 | locus YBL061C, strain skt5, stronger effect = lower value 0.995 | locus YBR009C, strain hhf1, stronger effect = lower value 0.996 | locus YBR021W, strain FUR4, stronger effect = lower value 0.994 | locus YBR023C, strain chs3, stronger effect = lower value 0.984 | locus YBR171W, strain sec66, stronger effect = lower value 0.997 | locus YBR229C, strain ROT2, stronger effect = lower value 1 | locus YBR231C, strain swc5, stronger effect = lower value 0.976 | locus YBR279W, strain paf1, stronger effect = lower value 0.999 | locus YCL011C, strain gbp2, stronger effect = lower value 1 | locus YCL016C, strain dcc1, stronger effect = lower value 0.971 | locus YCL029C, strain bik1, stronger effect = lower value 0.996 | locus YCL061C, strain MRC1 (second series), stronger effect = lower value 1.01 | locus YCL061C, strain MRC1, stronger effect = lower value 0.999 | locus YCL069W, strain vba3, stronger effect = lower value 0.993 | locus YCR088W, strain abp1, stronger effect = lower value 0.995 | locus YDL005C, strain med2, stronger effect = lower value 0.984 | locus YDL035C, strain GPR1, stronger effect = lower value 1.02 | locus YDL040C, strain nat1, stronger effect = lower value 1 | locus YDL074C, strain BRE1, stronger effect = lower value 0.989 | locus YDL101C, strain DUN1, stronger effect = lower value 1.01 | locus YDL134C, strain PPH21, stronger effect = lower value 1.01 | locus YDL185W, strain tfp1, stronger effect = lower value 0.998 | locus YDL192W, strain arf1, stronger effect = lower value 0.999 | locus YDR001C, strain nth1, stronger effect = lower value 0.996 | locus YDR069C, strain doa4, stronger effect = lower value 1.03 | locus YDR101C, strain arx1, stronger effect = lower value 1.03 | locus YDR137W, strain rgp1, stronger effect = lower value 0.97 | locus YDR159W, strain sac3, stronger effect = lower value 1 | locus YDR162C, strain NBP2, stronger effect = lower value 1.01 | locus YDR195W, strain ref2 0.982 | locus YDR297W, strain sur2, stronger effect = lower value 1 | locus YDR318W, strain mcm21, stronger effect = lower value 0.991 | locus YDR334W, strain swr1, stronger effect = lower value 1 | locus YDR335W, strain msn5, stronger effect = lower value 1 | locus YDR363W, strain ESC2, stronger effect = lower value 1.02 | locus YDR388W, stronger effect = lower value 0.993 | locus YDR392W, strain spt3, stronger effect = lower value 0.962 | locus YDR502C, strain sam2, stronger effect = lower value 0.994 | locus YEL003W, strain gim4, stronger effect = lower value 1.01 | locus YEL037C, strain rad23, stronger effect = lower value 0.992 | locus YEL061C, strain CIN8 (second series), stronger effect = lower value 0.991 | locus YEL061C, strain CIN8, stronger effect = lower value 1 | locus YER002W, strain NOP16, stronger effect = lower value 0.996 | locus YER015W, strain faa2, stronger effect = lower value 0.983 | locus YER016W, strain bim1, stronger effect = lower value 1.01 | locus YER110C, stronger effect = lower value 0.998 | locus YER111C, strain swi4, stronger effect = lower value 0.992 | locus YER155C, strain BEM2 (second series), stronger effect = lower value 1.02 | locus YER155C, strain BEM2, stronger effect = lower value 1.01 | locus YER167W, strain BCK2, stronger effect = lower value 1 | locus YFR010W, strain ubp6, stronger effect = lower value 1 | locus YGL078C, strain dbp3, stronger effect = lower value 0.997 | locus YGL086W, strain mad1, stronger effect = lower value 0.999 | locus YGL167C, strain pmr1, stronger effect = lower value 1 | locus YGL173C, strain kem1, stronger effect = lower value 0.996 | locus YGL227W, strain vid30, stronger effect = lower value 0.996 | locus YGL240W, strain doc1, stronger effect = lower value 1 | locus YGL248W, strain PDE1, stronger effect = lower value 1 | locus YGL253W, strain hxk2, stronger effect = lower value 1 | locus YGR078C, strain PAC10, stronger effect = lower value 1.01 and 0.993 | locus YGR135W, strain pre9, stronger effect = lower value 0.984 | locus YGR229C, strain SMI1, stronger effect = lower value 1.01 | locus YGR252W, strain gcn5, stronger effect = lower value 0.969 | locus YHR013C, strain ard1, stronger effect = lower value 0.999 | locus YHR027C, strain rpn1, stronger effect = lower value 0.99 | locus YHR030C, strain SLT2, stronger effect = lower value 1.01 and 0.971 | locus YHR079C, strain IRE1 (second series), stronger effect = lower value 0.996 | locus YHR079C, strain IRE1, stronger effect = lower value 0.962 | locus YHR094C, strain hxt1, stronger effect = lower value 0.993 | locus YHR129C, strain ARP1, stronger effect = lower value 1 | locus YHR142W, strain chs7, stronger effect = lower value 0.994 | locus YHR200W, strain rpn10, stronger effect = lower value 1 | locus YIL066C, strain RNR3, stronger effect = lower value 1.01 | locus YIL073C, strain SPO22, stronger effect = lower value 1.01 | locus YIL125W, strain kgd1, stronger effect = lower value 0.996 | locus YIR030C, strain dcg1, stronger effect = lower value 1 | locus YJL092W, strain hpr5, stronger effect = lower value 1 | locus YJL095W, strain BCK1 (second series), stronger effect = lower value 1 | locus YJL095W, strain BCK1, stronger effect = lower value 1.01 and 0.976 | locus YJL115W, strain asf1, stronger effect = lower value 1.01 | locus YJL129C, strain trk1, stronger effect = lower value 1 | locus YJL134W, strain LCB3, stronger effect = lower value 1.01 | locus YJL154C, strain vps35, stronger effect = lower value 0.995 | locus YJL164C, strain tpk1, stronger effect = lower value 0.995 | locus YJL166W, strain qcr8, stronger effect = lower value 0.999 | locus YJL168C, strain set2, stronger effect = lower value 0.993 | locus YJL187C, strain SWE1 (second series), stronger effect = lower value 1.01 | locus YJL187C, strain SWE1, stronger effect = lower value 0.998 | locus YJR043C, strain POL32, stronger effect = lower value 1.02 | locus YJR066W, strain TOR1, stronger effect = lower value 0.937 | locus YJR075W, strain HOC1, stronger effect = lower value 1.01 | locus YKL009W, strain mrt4, stronger effect = lower value 1.01 | locus YKL068W, stronger effect = lower value 1 | locus YKL085W, strain MDH1 (second series), stronger effect = lower value 0.994 | locus YKL085W, strain MDH1, stronger effect = lower value 0.994 | locus YKL160W, strain elf1, stronger effect = lower value 0.988 | locus YKL190W, strain CNB1, stronger effect = lower value 1.01 | locus YKR001C, strain vps1, stronger effect = lower value 1.01 | locus YKR026C, strain gcn3, stronger effect = lower value 0.997 | locus YKR091W, strain srl3, stronger effect = lower value 0.997 | locus YLL001W, strain dnm1, stronger effect = lower value 0.98 | locus YLL026W, stronger effect = lower value 1 | locus YLL041C, strain sdh2, stronger effect = lower value 0.997 | locus YLR027C, strain aat2, stronger effect = lower value 1.01 | locus YLR039C, strain RIC1, stronger effect = lower value 0.936 | locus YLR058C, strain SHM2, stronger effect = lower value 0.989 | locus YLR102C, strain apc9, stronger effect = lower value 0.993 | locus YLR113W, strain HOG1, stronger effect = lower value 0.989 | locus YLR221C, strain rsa3, stronger effect = lower value 0.963 | locus YLR258W, strain gsy2, stronger effect = lower value 0.996 | locus YLR262C, strain YPT6 (second series), stronger effect = lower value 0.992 | locus YLR262C, strain YPT6, stronger effect = lower value 1.01 | locus YLR268W, strain sec22, stronger effect = lower value 0.991 | locus YLR320W, strain mms22, stronger effect = lower value 0.998 | locus YLR330W, strain CHS5, stronger effect = lower value 1.01 | locus YLR342W, strain FKS1 (second series), stronger effect = lower value 1.02 | locus YLR342W, strain FKS1, stronger effect = lower value 1 | locus YLR357W, strain rsc2, stronger effect = lower value 1.01 | locus YLR370C, strain arc18, stronger effect = lower value 0.983 | locus YLR371W, strain rom2, stronger effect = lower value 1 | locus YLR384C, strain iki3, stronger effect = lower value 0.996 | locus YLR418C, strain cdc73, stronger effect = lower value 0.978 | locus YML016C, strain PPZ1, stronger effect = lower value 1.01 | locus YML032C, strain rad52, stronger effect = lower value 1 | locus YML120C, strain ndi1, stronger effect = lower value 0.978 | locus YML124C, strain tub3, stronger effect = lower value 0.999 | locus YMR058W, strain fet3, stronger effect = lower value 0.998 | locus YMR078C, strain ctf18, stronger effect = lower value 0.993 | locus YMR125W, strain sto1, stronger effect = lower value 1 | locus YMR129W, stronger effect = lower value 0.995 | locus YMR205C, strain PFK2, stronger effect = lower value 0.992 | locus YMR223W, strain ubp8, stronger effect = lower value 0.985 | locus YMR231W, strain pep5, stronger effect = lower value 0.996 | locus YMR263W, strain SAP30, stronger effect = lower value 1.01 | locus YMR307W, strain GAS1, stronger effect = lower value 0.999 | locus YNL067W, strain RPL9B, stronger effect = lower value 1.01 | locus YNL071W, strain lat1, stronger effect = lower value 1 | locus YNL128W, strain TEP1, stronger effect = lower value 1.02 | locus YNL153C, strain GIM3, stronger effect = lower value 1.01 and 1.02 | locus YNL175C, strain NOP13, stronger effect = lower value 1.02 | locus YNL183C, strain NPR1, stronger effect = lower value 0.956 | locus YNL197C, strain WHI3, stronger effect = lower value 1 | locus YNL209W, strain ssb2, stronger effect = lower value 0.998 | locus YNL224C, strain SQS1, stronger effect = lower value 0.996 | locus YNL233W, strain BNI4, stronger effect = lower value 1.01 | locus YNL248C, strain rpa49, stronger effect = lower value 1.01 | locus YNL250W, strain rad50, stronger effect = lower value 0.987 | locus YNL271C, strain bni1, stronger effect = lower value 0.991 | locus YNL298W, strain CLA4, stronger effect = lower value 1 | locus YNL307C, strain MCK1, stronger effect = lower value 0.999 | locus YNL322C, strain KRE1 (second series), stronger effect = lower value 0.993 | locus YNL322C, strain KRE1, stronger effect = lower value 1 and 1.01 | locus YNR049C, strain mso1, stronger effect = lower value 1 | locus YNR052C, strain pop2, stronger effect = lower value 0.999 | locus YOL006C, strain TOP1, stronger effect = lower value 1.03 | locus YOL012C, strain htz1 0.74 | locus YOL147C, strain pex11, stronger effect = lower value 0.993 | locus YOR001W, strain rrp6, stronger effect = lower value 1.04 | locus YOR061W, strain CKA2, stronger effect = lower value 1 | locus YOR069W, strain VPS5, stronger effect = lower value 1.01 | locus YOR070C, strain gyp1, stronger effect = lower value 0.994 | locus YOR080W, strain dia2, stronger effect = lower value 1 | locus YOR083W, strain WHI5 (second series), stronger effect = lower value 0.981 | locus YOR083W, strain WHI5, stronger effect = lower value 0.988 | locus YOR106W, strain vam3, stronger effect = lower value 1.01 | locus YOR136W, strain idh2, stronger effect = lower value 0.997 | locus YOR144C, strain elg1, stronger effect = lower value 0.994 | locus YOR184W, strain ser1, stronger effect = lower value 0.994 | locus YOR231W, strain MKK1, stronger effect = lower value 0.972 | locus YOR265W, strain rbl2, stronger effect = lower value 0.997 | locus YOR270C, strain vph1, stronger effect = lower value 1.03 | locus YOR290C, strain snf2, stronger effect = lower value 0.956 | locus YOR316C, strain cot1, stronger effect = lower value 0.996 | locus YPL051W, strain arl3, stronger effect = lower value 1 | locus YPL055C, strain LGE1, stronger effect = lower value 1.02 | locus YPL078C, strain atp4, stronger effect = lower value 0.994 | locus YPL106C, strain sse1, stronger effect = lower value 0.979 | locus YPL240C, strain hsp82, stronger effect = lower value 1 | locus YPL241C, strain CIN2, stronger effect = lower value 1.01 | locus YPL256C, strain CLN2, stronger effect = lower value 0.986 | locus YPR119W, strain clb2, stronger effect = lower value 0.992 | locus YPR141C, strain kar3, stronger effect = lower value 1 | locus YPR163C, strain tif3, stronger effect = lower value 0.994 | locus YPR167C, strain met16, stronger effect = lower value 1 | strain wtn01, stronger effect = lower value 0.984
